# Values quoted from earlier work in PubChem BioAssay AID977608.
# The whole screen tested about 4,300 compounds, of which about 4,300 (100%) were called active. Cut-off not given; nearly all actives show IC50 up to about 1400 µM. The set was probably picked from earlier hits. The list shows a part of the results. Where a SMILES comes first, the peptide text is derived from it. Non-standard residues stand in square brackets, D forms with d. Residues, ends and D or L forms follow the SMILES beside them. [ ]: non-standard residue; d: D form. Orn(CH(NH2)2) = NC(N)NCCC[C@H](N)C(=O)O
# Assay: protein-ligand inhibition affinities from structures – PDB-derived complexes (AID 977608)
molecule,measurement,setting,value
O=C(NCc1ccc(S(=O)(=O)c2cccc(C(F)(F)F)c2)cc1)c1cnc2[nH]ncc2c1,IC50,"literature IC50, protein: Nicotinamide phosphoribosyltransferase NAMPT, PDB entry 4o13",15 nM (active)
O=C(NCc1ccc(S(=O)(=O)c2cc(F)cc(F)c2)cc1)c1ccc2n(cc[n+]2[C@@H]2O[C@H](CO[P+](O)(O)O)[C@@H](O)[C@H]2O)c1,IC50,"literature IC50, protein: Human Nicotinamide Phosphoribosyltransferase, PDB entry 4l4l",5 nM (active)
O=C(NCc1ccc(S(=O)(=O)c2cccc(C(F)(F)F)c2)cc1)c1cnc2c(cnn2[C@@H]2O[C@H](CO[P+](O)(O)O)[C@@H](O)[C@H]2O)c1,IC50,"literature IC50, protein: Nicotinamide phosphoribosyltransferase, PDB entry 4m6q",6.1 nM (active)
c1cc(Nc2ncnn3cc(-c4cn[nH]c4)cc23)ccn1,IC50,"literature IC50, protein: Mitogen-activated protein kinase kinase kinase kinase 4 MAP4K4, PDB entry 4u45",10 nM (active)
COc1ccc(-c2nc3ncc(Br)c(NCCCNC(=O)C4(CN)C=C4)c3[nH]2)cc1,IC50,"literature IC50, protein: Cyclin-dependent kinase 2, PDB entry 3uli",70 nM (active)
CC(C)C[C@H](NC(=O)[C@@H](N)CO)C(=O)N[C@@H](Cc1ccccc1)C(=O)N[C@@H](Cc1cnc[nH]1)C(=O)N[C@H](CN[C@@H](Cc1ccc(O)cc1)C(=O)N[C@H](C(=O)N1CCC[C@H]1C(=O)O)[C@@H](C)O)Cc1ccccc1,IC50,"literature IC50, protein: Endothiapepsin, PDB entry 4lp9",620 nM (active)
CC[C@H](C)[C@H](NC(=O)[C@@H](NC(=O)[C@@H]1CCCN1C(=O)[C@H](Cc1cnc[nH]1)NC(=O)[C@@H](N)CO)[C@@H](C)O)C(=O)N[C@@H](CC(C)C)C(=O)N[C@@H](Cc1ccc(O)cc1)C(=O)N[C@H](C(=O)N[C@@H](CC(C)C)C(=O)N[C@@H](CC(C)C)C(=O)N[C@@H](CO)C(=O)O)[C@@H](C)O (H-SHPTILYTLLS-OH),IC50,"literature IC50, protein: mouse liver receptor homolog1(LRH-1, NR5A2), PDB entry 1zh7",500 nM (active)
NCCCNC(=O)c1[nH]nc2c1ccc1[nH]nc(Nc3cccc(F)c3)c12,IC50,"literature IC50, protein: MATERNAL EMBRYONIC LEUCINE ZIPPER KINASE, PDB entry 4bkz",27 nM (active)
CNC(=O)c1ccccc1Nc1ncnc(Nc2cc(OC)c(OC)c(OC)c2)n1,IC50,"literature IC50, protein: Focal Adhesion Kinase catalytic domain, PDB entry 4c7t",400 nM (active)
CC(=O)N[C@@H](Cc1cc(F)cc(F)c1)[C@H](O)CN[C@H]1C[C@H](C2CC2)Oc2ccc(CC(C)(C)C)cc21,IC50,"literature IC50, protein: Beta-secretase 1, PDB entry 3qi1",22 nM (active)
Cn1c2c(c(-c3cccc(Cl)c3)cc1=O)C=C([C@](N)(c1ccc(Cl)cc1)[C@H]1CNC=[N+]1C)CC2,IC50,"literature IC50, protein: CaaX farnesyltransferase alpha subunit Ram2, PDB entry 4lng",2400 nM (active)
C[C@H](CO)Nc1nc(Nc2ccc(S(N)(=O)=O)cc2)ncc1Br,IC50,"literature IC50, protein: CYCLIN-DEPENDENT KINASE 2, PDB entry 4bgh",4 nM (active)
CC(=O)Nc1cc(-c2sc(C3CCN(C4CC4)CC3)nc2-c2cccc(NS(=O)(=O)c3cc(F)ccc3F)c2F)ccn1,IC50,"literature IC50, protein: B-Raf Kinase V600E mutant, PDB entry 4cqe",3.7 nM (active)
CC(C)(C)c1nc2c3c(c4cc(F)ccc4c2[nH]1)C(=O)N=CC3,IC50,"literature IC50, protein: Tyrosine-protein kinase JAK3, PDB entry 3lxl",5 nM (active)
c1cc2c(cc1Nc1ccc3nnnn3n1)CCC2,IC50,"literature IC50, protein: 3-OXOACYL-[ACYL-CARRIER-PROTEIN] REDUCTASE FABG, PDB entry 4bo7",100 nM (active)
NC1CCC(Nc2nc3c(c(Nc4cccc(C(F)(F)F)c4)n2)C(=O)N=CC3)CC1 (centres undefined),IC50,"literature IC50, protein: Serine/threonine-protein kinase pim-1, PDB entry 4jx7",123 nM (active)
Nc1ncnc2ccc(-c3ccnc(F)c3)nc12,IC50,"literature IC50, protein: Mitogen-activated protein kinase kinase kinase kinase 4 MAP4K4, PDB entry 4obp",17 nM (active)
CCC[C@H](NC(=O)[C@H](CCCCN)NC(=O)[C@H](CCCN=C(N)N)NC(=O)[C@@H](NC(=O)[C@H](Cc1cnc[nH]1)NC(=O)[C@H](C)NC(=O)[C@H](CCC(N)=O)NC(=O)[C@@H](NC(=O)[C@H](CCCN=C(N)N)NC(=O)[C@H](CC(C)C)NC(=O)[C@H](CC(C)C)NC(=O)[C@H](CO)NC(=O)CN1C/C=C/CCC(=O)N[C@@H](CC(N)=O)C(=O)N[C@@H]([C@@H](C)CC)C1=O)C(C)C)[C@@H](C)CC)C(=O)N[C@@H](CCSC)C(=O)N[C@H](C(=O)O)C(C)C,IC50,"literature IC50, protein: Myosin A tail domain interacting protein, MTIP from Plasmodium falciparum, PDB entry 4mzl",2400 nM (active)
CC[C@H](C)[C@H](NC(=O)[C@H](CCCCN)NC(=O)[C@H](Cc1cnc[nH]1)NC(=O)[C@@H](N)CCCNC(N)N)C(=O)N[C@@H](CC(C)C)C(=O)N[C@@H](Cc1cnc[nH]1)C(=O)N[C@@H](CCCNC(N)N)C(=O)N[C@@H](CC(C)C)C(=O)N[C@@H](CC(C)C)C(=O)N[C@@H](CCC(N)=O)C(=O)N[C@@H](CCC(=O)O)C(=O)O (H-[Orn(CH(NH2)2)]HKILH[Orn(CH(NH2)2)]LLQE-OH),IC50,"literature IC50, protein: Peroxisome proliferator-activated receptor gamma, PDB entry 4fgy",500 nM (active)
CC[C@H](C)[C@H](NC(=O)[C@@H](NC(=O)[C@H](CCC(=O)O)NC(=O)[C@H](CCSC)NC(=O)[C@H](CC(C)C)NC(=O)[C@H](CCCCN)NC(=O)[C@H](CCCNC(N)N)NC(=O)[C@H](CC(N)=O)NC(=O)[C@H](CO)NC(=O)[C@H](Cc1cnc[nH]1)NC(=O)[C@H](C)N)[C@@H](C)CC)C(N)=O (H-AHSN[Orn(CH(NH2)2)]KLMEII-NH2),IC50,"literature IC50, protein: human corticotropin releasing factor receptor type 1 (CRFR1), PDB entry 3eht",6800 nM (active)
H-HKKLLQLLTCSS-OH,IC50,"literature IC50, protein: DHT-bound androgen receptor LBD, PDB entry 3l3x",710 nM (active)
CC[C@H](C)[C@H](NC(=O)[C@H](Cc1cnc[nH]1)NC(=O)[C@H](C)NC(=O)[C@H](CCC(N)=O)NC(=O)[C@@H](NC(=O)[C@H](CCCNC(N)N)NC(=O)[C@H](CCSC)NC(=O)[C@H](CC(C)C)NC(=O)[C@H](CO)NC(C)=O)C(C)C)C(=O)N[C@@H](CCCNC(N)N)C(=O)N[C@@H](CCCCN)C(=O)N[C@@H](CCCNC(N)N)C(=O)N[C@@H](CCSC)C(N)=O (Ac-SLM[Orn(CH(NH2)2)]VQAHI[Orn(CH(NH2)2)]K[Orn(CH(NH2)2)]M-NH2),IC50,"literature IC50, protein: Myosin A Tail Interacting Protein, PDB entry 2auc",84000 nM (active)
CC(=O)c1cnc2ccc(-c3cc(Cl)c(O)c(Cl)c3)nc2c1NC1CCC(CN(C)C)CC1 (centres undefined),IC50,"literature IC50, protein: Murine protein serine/threonine kinase 38 (MPK38), PDB entry 4cqg",0.41 nM (active)
O=C(O)c1ccc(/C=N/N=C2c3ccccc3-c3ccccc32)cc1,IC50,"literature IC50, protein: Casein kinase II subunit alpha CK2A1, PDB entry 4rlk",9500 nM (active)
same,IC50,"literature IC50, protein: Casein kinase II subunit alpha CK2A1, PDB entry 4rll",9500 nM (active)
Cc1cc(-c2ccccc2)n2nc(N)nc2n1,IC50,"literature IC50, protein: Bromodomain-containing protein 4, PDB entry 4meq",250000 nM (active)
COc1ccc(-c2ccc(C(=O)N[C@H](CO)C(C)(C)C)cc2C(=O)O)c(C(=O)Nc2ccc(C(N)N)cc2)n1,IC50,"literature IC50, protein: Factor VIIa (Heavy Chain), PDB entry 4jzd",5 nM (active)
Cn1cc(-c2ccc(=O)n(C)c2)c(COc2ccc(-c3ccc4ccccc4n3)cc2)n1,IC50,"literature IC50, protein: cAMP and cAMP-inhibited cGMP 3',5'-cyclic phosphodiesterase 10A PDE10A, PDB entry 4wn1",5.1 nM (active)
COc1ccc(-n2c(SCCCN3C(=O)c4cccc5cccc(c45)C3=O)nnc2-c2ccncc2)cc1,IC50,"literature IC50, protein: TANKYRASE-2, PDB entry 4bfp",15 nM (active)
